High-throughput results from PubChem BioAssay.
Hits are enriched below; roughly 4.7% of the tested compounds scored in any of these assays.
D1 antag: antagonists of human D1 dopamine receptor; HEK293 TREx D1 cells, calcium flux, dopamine EC80; stronger effect = lower value; activity change, negative = inhibition, % at 10 µM; 3.2% of 360,000 active; AID 504652; in the data active means activity change below about -30%
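After overnight tetracycline induction at 30 C, force-coupled D1 HEK293 cells took up a no-wash calcium dye at room temperature. Compounds were added and monitored 180 s, and the response to EC80 dopamine was then recorded.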
D1 agonist: activates the human D1 dopamine receptor. AID 504660. 1% of 360,000 active. activation, % at 2 µM. P21728. HEK293 T-REx D1 cells, calcium flux, agonist mode
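Tetracycline-induced HEK293 TREx D1 cells, force-coupled to calcium signalling, were dye-loaded with a no-wash calcium kit. Compound was pin-added after a 10 s baseline. Fluorescence was read kinetically at 1 cycle/s for 180 s, with calcium rises flagged as agonism.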
TRHR agonist: activates the human TRH receptor | TRHR cells, calcium flux fluo-8, FDSS agonist mode | activation, % at 2 µM | 0.18% of 360,000 active
Target sequence (P34981 whole entry, looked up): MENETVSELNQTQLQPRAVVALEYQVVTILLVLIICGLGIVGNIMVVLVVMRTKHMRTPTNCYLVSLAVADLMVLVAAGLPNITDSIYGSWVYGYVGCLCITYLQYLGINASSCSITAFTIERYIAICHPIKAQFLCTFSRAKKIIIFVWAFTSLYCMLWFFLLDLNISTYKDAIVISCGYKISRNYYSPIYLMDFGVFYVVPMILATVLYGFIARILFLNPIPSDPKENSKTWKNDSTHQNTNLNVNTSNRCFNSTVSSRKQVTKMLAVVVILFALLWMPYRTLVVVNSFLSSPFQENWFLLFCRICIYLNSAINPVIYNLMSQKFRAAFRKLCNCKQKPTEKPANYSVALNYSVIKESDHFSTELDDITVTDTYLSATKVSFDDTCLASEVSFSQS
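Fluo-8-loaded TRHR cells; 10 s baseline, compound added, kinetic Ca2+ fluorescence read 1/s, agonist mode.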
D1 potentiator: human D1 dopamine receptor positive modulation; P21728; 0.036% of 360,000 active; potentiation, % at 10 µM; HEK293 TREx D1 cells, calcium flux, dopamine EC20 potentiation; in the data active means potentiation above about 30%
TRHR PAM: allosterically enhances the human TRH receptor. P34981. TRHR cells, fluo-8 calcium fluorescence, EC20 TRH enhancement. enhancement, % at 2 µM. 0.66% of 360,000 active. AID 493056; in the data active means enhancement above about 30%
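TRHR-expressing cells loaded with fluo-8 calcium dye were read kinetically (ex 480/em 530) during compound addition, then stimulated with an EC20 of TRH (10 nM final). Enhancement of the Gq-mediated intracellular calcium response was scored.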
Large screens that a line does not name were inactive; ! = not active in a repeat. Unless noted, no stated cut-off is given here; in the data, active means activation above about 30%; inactive means the rest.

Cc1ccc(S(=O)(=O)N2CCCN(C(C)c3nc4ccccc4c(=O)[nH]3)CC2)cc1 (stereo not given)	D1 antag -38.0
CCCCCC[n+]1c(-c2ccccc2)csc1Nc1ccccc1	D1 antag -82.2
COC(=O)c1ccc(NC(=O)n2ncc3c(C)cccc32)cc1	D1 antag -70
COc1ccc(NC(=O)CSc2ccccn2)cc1OC	none
CC(C)Cc1ccc(C(C)NC(=O)c2ccc(=O)[nH]c2)cc1 (stereo not given)	D1 agonist 49
COc1ccc(S(=O)(=O)N(CC(=O)N2CCCC2)Cc2ccccc2)cc1	none
CCOCCn1c(=NC(=O)c2ccc3c(c2)OCCO3)sc2cc(OCC)ccc21	D1 antag -30.8
Cc1ccc(-c2noc(CCC(=O)N(C)c3ccccc3F)n2)cc1	none
CCOC(=O)Cn1c(=O)n(-c2ccccc2OC)c2nc(-c3ccc(C(C)C)cc3)nc(C(N)=O)c21	none
CCOc1cccc2cc(S(=O)(=O)c3ccccc3F)c(=O)oc12	none
CCCn1c(NC(=O)C2CCN(C(=O)c3ccccc3C)CC2)nc2ccccc21	none
CCc1ccc(NC(=O)CSCc2nc(N)nc(Nc3ccccc3CC)n2)cc1	D1 antag -36
Cc1c(C(=O)N2CCCC2)oc2c1-c1nn(CC(=O)NCc3cccc(Br)c3)cc1CC2	none
CC(C)N1CCN(S(=O)(=O)c2ccc3ccccc3c2)CC1	D1 antag -92
Cc1cccc(N2CCN(Cc3nnc(-c4ccccc4C)o3)CC2C)c1 (stereo not given)	none
O=C(CCCN1C(=O)CCC1=O)Nc1ccc(Br)cc1F	D1 antag -32
Cc1cccc(N2CCN(C(=O)c3cccc(N4C(=O)C5C6C=CC(C6)C5C4=O)c3)CC2C)c1 (stereo not given)	D1 antag -35
N#C/C(=C\c1ccc(N2CCCCC2)o1)C(N)=O	D1 agonist 37
CC1CCCN(CCOCCOc2ccc(Br)cc2Cl)C1 (stereo not given)	D1 antag -32.1
Cc1cc(O)c(NC(=O)c2cc([N+](=O)[O-])ccc2Cl)cc1C	none
O=C(Nc1ccc(C(F)(F)F)cc1)c1ccccc1Br	D1 antag -38.3
COC(=O)c1cccc(NC2CC(=O)N(c3ccc(OC)c(OC)c3)C2=O)c1 (stereo not given)	D1 antag -33
CC[N+](CC)(CC)CC(=O)Nc1ccc(SC(F)F)cc1	none
O=C(CCCn1c(=O)c2cccn2c2ccccc21)Nc1cccc(Cl)c1	D1 antag -32.1
O=C(N/N=C/c1cc([N+](=O)[O-])ccc1Cl)c1cc(-c2ccccc2)nc2ccccc12	D1 antag -47.5
O=C(CCCCn1c(=O)c2ccccc2n(CC(=O)Nc2cccc(F)c2)c1=O)NCc1ccccc1Cl	D1 agonist 33.5
Cc1ccc(NN2C(=O)C=C(c3ccc(Cl)cc3)C2=O)cc1	D1 antag -39
COc1cc2cc(CNc3ccccc3)c(=O)n(CC(=O)Nc3ccccc3)c2cc1OC	D1 agonist 37
COc1ccc(Cl)cc1NC(=O)CSc1nc(-c2ccco2)cc(C(F)(F)F)n1	none
Cc1cccc(NC(=S)NCCc2ccc3c(c2)OCCO3)c1C	D1 antag -45.9
O=C(Nc1cccc(NC(=O)c2ccccc2Cl)c1)c1ccc([N+](=O)[O-])o1	D1 antag -46.1
CCc1ccc(Oc2c(C(F)(F)F)oc3c(CN4CCCC(C)C4)c(O)ccc3c2=O)cc1 (stereo not given)	none
Cc1c(Cl)cccc1NC(=O)CCOc1ccccc1	none
COc1ccc(NC(=O)Cn2c(=O)cc(C)c3c(C)nn(C)c32)cc1	none
CN(C)C(=O)CSc1nnc(CCCCCNC(=O)OC(C)(C)C)o1	none
N#Cc1cccc(C#N)c1Oc1ccc(S(=O)(=O)Nc2ccc(Cl)cc2)cc1	D1 antag -38
CC(C)NC(=O)c1onc(CSc2ccccc2)c1C(=O)O	TRHR PAM 31.0
COc1ccc(N=Nc2ccc(O)c3ncccc23)cc1	none
CN(CC(=O)Nc1ccc(Cl)cc1)C(=O)c1cccc(S(=O)(=O)N2CCN(Cc3ccccc3)CC2)c1	D1 antag -31
O=C(C1CCCO1)N1CCN(S(=O)(=O)c2ccc(Cl)cc2)CC1 (stereo not given)	D1 antag -47
COc1ccc(NCc2ccccc2-c2nnc(-c3ccccc3)o2)cc1Cl	none
Cc1c(C)c2ccc(O)c(CN3CCN(C)CC3)c2oc1=O	none
CCCn1c(C)cc(C(=O)CSc2nc3nc(C)cc(C)n3n2)c1C	D1 antag -49.4
Cc1ccc(Sc2cnn(-c3ccccc3)c(=O)c2Cl)cc1	none
CCN(CC(=O)NCc1cccs1)C(=O)/C=C/c1cc(OC)ccc1OC	D1 antag -67
Cc1ccc(NC(=O)CCN2C(=O)NC3(CCCC3)C2=O)c(C)c1	D1 antag -34
O=C(N/N=C/c1ccc(Br)s1)c1ccco1	none
CC(C)Cn1c(=O)c2ccccc2n2c(CCC(=O)NC(C)c3ccccc3)nnc12 (stereo not given)	none
COc1cccc(CN(C)C(=O)c2ccc(COc3ccc(Cl)cc3)cc2)c1OC	D1 agonist 54 (no result: D1 potentiator)
c1ccc(CNc2nc(N3CCN(Cc4ccccc4)CC3)nc3ccccc23)cc1	D1 antag -34.8
Cc1cccc(CNC(=O)c2ccc(Cn3c(=O)c4cccn4c4cccnc43)cc2)c1	none
CCSc1nnc(NC(=O)NCC(F)(F)F)s1	TRHR PAM 34
CCCC1=Nc2cc(C(=O)NC3CCCC3)ccc2Sc2ccc(C)cc21	none
CCc1ccc(NCc2cc3cc(OC)c(OC)cc3n(CC(=O)Nc3ccc(F)cc3)c2=O)cc1	none
COc1ccc(Cn2c(SCc3ccc(C(=O)NC(C)c4ccccc4)cc3)nc3cccnc32)cc1 (stereo not given)	none
COc1cccc(CN2CCc3nc(Nc4ccc5c(c4)OCCO5)ncc3C2)c1OC	none
Cc1ccc(NC(=O)N2CCN3CCCCC3C2)cc1C (stereo not given)	D1 antag -36
CCN(Cc1nc(-c2ccc(OC)cc2)oc1C)S(=O)(=O)c1ccc(C)cc1	none
CCN(CC)S(=O)(=O)c1ccc(N2CCN(S(=O)(=O)c3ccccc3C#N)CC2)nc1	D1 antag -83
O=C(NN1CCOCC1)c1cccc(Cl)c1	none
